Structures can show the parent of a compound that is named as a salt.

This test deals with Danio rerio larvae (5 dpf). In words: optomotor response to fast red moving lines, difference vs DMSO (percentage points (treated minus DMSO)); higher = more of the behaviour than the DMSO vehicle control. The following applies: 10 µM; exposure time: 3 h pre-incubation + 3 h imaging. The procedure: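 5-dpf wild-type zebrafish larvae were imaged in 96-well plates. They were treated with 190 Tocris FDA-approved drugs at 10 µM (1 µl/ml DMSO) for 3 h before and 3 h during imaging at 28.5 °C, 48 larvae per drug. Automated image analysis gave % time moving and optomotor responses. Values are drug group mean minus DMSO vehicle mean (n=844), in percentage points, for 10 behaviours.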
With `CN(C)CCc1c[nH]c2ccc(C[C@H]3COC(=O)N3)cc12` [Zolmitriptan], the optomotor response is -9.74.
`Clc1ccc(COC(Cn2ccnc2)c2ccc(Cl)cc2Cl)c(Cl)c1` (stereo not given) [Miconazole nitrate]: the optomotor response was -18.6.
Under `NS(=O)(=O)c1cc(C(=O)O)c(NCc2ccco2)cc1Cl` [Furosemide] stands 0.619; under `CNC(=O)c1ccccc1Sc1ccc2c(/C=C/c3ccccn3)n[nH]c2c1` [Axitinib], -2.38; under `Cc1ccc(-c2cc(C(F)(F)F)nn2-c2ccc(S(N)(=O)=O)cc2)cc1` [Celecoxib], -11.4.
The same measure for `Cc1nc(Nc2ncc(C(=O)Nc3c(C)cccc3Cl)s2)cc(N2CCN(CCO)CC2)n1` [Dasatinib]: -12.1.
As for `C[C@H](Cc1cc2c(c(C(N)=O)c1)N(CCCO)CC2)NCCOc1ccccc1OCC(F)(F)F` [Silodosin], the optomotor response was 11.4.
Turning to `CCCCc1nc(Cl)c(CO)n1Cc1ccc(-c2ccccc2-c2nnn[nH]2)cc1` [Losartan potassium], the optomotor response is -3.43.
The same measure for `CNC(=O)c1cc(Oc2ccc(NC(=O)Nc3ccc(Cl)c(C(F)(F)F)c3)cc2)ccn1` [Sorafenib]: -21.1; for `CC(C)N(CCCCOCC(=O)NS(C)(=O)=O)c1cnc(-c2ccccc2)c(-c2ccccc2)n1` [Selexipag]: -6.49; for `Clc1ccc2nsnc2c1NC1=NCCN1` [Tizanidine hydrochloride]: 4.15.
With `N#Cc1ccc(C(c2ccc(C#N)cc2)n2cncn2)cc1` [Letrozole], the optomotor response amounted to 4.75.
The same measure for `CN(CCOc1ccc(NS(C)(=O)=O)cc1)CCc1ccc(NS(C)(=O)=O)cc1` [Dofetilide]: 2.79; for `COc1ccccc1OCC(O)CN1CCN(CC(=O)Nc2c(C)cccc2C)CC1` (stereo not given) [Ranolazine dihydrochloride]: 9.26; for `Nc1ncn([C@@H]2O[C@H](CO)[C@@H](O)[C@H]2O)c(=O)n1` [5-Azacytidine]: 1.5.
Under `CCCCCCCN(CC)CCCC(O)c1ccc(NS(C)(=O)=O)cc1` (stereo not given) [Ibutilide hemifumarate] stands 3.06.
The same measure for `COc1cc2ncnc(Nc3ccc(F)c(Cl)c3)c2cc1OCCCN1CCOCC1` [Iressa]: 8.7; for `CC(C)[C@H]1CC[C@H](C(=O)N[C@H](Cc2ccccc2)C(=O)O)CC1` [Nateglinide]: -0.789.
As for `NC(=O)OCC(COC(N)=O)c1ccccc1` [Felbamate], the optomotor response stood at 8.45.
`Cc1cc(C2CCCCC2)n(O)c(=O)c1` [Ciclopirox]: the optomotor response amounted to 3.21.
On to `CC(=O)O[C@H]1C(=O)[C@@]2(C)[C@H]([C@H](OC(=O)c3ccccc3)[C@]3(O)C[C@H](OC(=O)[C@H](O)[C@@H](NC(=O)c4ccccc4)c4ccccc4)C(C)=C1C3(C)C)[C@]1(OC(C)=O)CO[C@@H]1C[C@@H]2O` [Taxol], for which the optomotor response is -16.4.
The same measure for `COc1c(C)c2c(c(O)c1C/C=C(\C)CCC(=O)OCCN1CCOCC1)C(=O)OC2` [Mycophenolate mofetil]: 2.27; for `CC(c1cc2ccccc2s1)N(O)C(N)=O` (stereo not given) [Zileuton]: -16.8.
For the compound `CS(=O)(=O)CCNCc1ccc(-c2ccc3ncnc(Nc4ccc(OCc5cccc(F)c5)c(Cl)c4)c3c2)o1` [Lapatinib], the optomotor response was -0.638.
Take `CCN(CC)CCNC(=O)c1c(C)[nH]c(/C=C2\C(=O)Nc3ccc(F)cc32)c1C` [Sunitinib malate]: the optomotor response turned out to be 10.6.
The same measure for `CCC(C)(C)C(=O)O[C@H]1C[C@@H](C)C=C2C=C[C@H](C)[C@H](CC[C@@H]3C[C@@H](O)CC(=O)O3)[C@H]21` [Simvastatin]: -13.2; for `CC(C)C(=O)OCC(=O)[C@@]12O[C@H](C3CCCCC3)O[C@@H]1C[C@H]1[C@@H]3CCC4=CC(=O)C=C[C@]4(C)[C@H]3[C@@H](O)C[C@@]12C` [Ciclesonide]: -3.93; for `CCc1ccc(CCOc2ccc(CC3SC(=O)NC3=O)cc2)nc1` (stereo not given) [Pioglitazone hydrochloride]: -6.55.
The same measure for `Cc1ccccc1C(=O)Nc1ccc(C(=O)N2CCCC(O)c3cc(Cl)ccc32)c(C)c1` (stereo not given) [Tolvaptan]: 2.23; for `Clc1ccccc1C(c1ccccc1)(c1ccccc1)n1ccnc1` [Clotrimazole]: 17.9; for `Cn1cnc([N+](=O)[O-])c1Sc1ncnc2[nH]cnc12` [Azathioprine]: 9.79.
The same measure for `OCCN1C[C@H](O)[C@@H](O)[C@H](O)[C@H]1CO` [Miglitol]: -3.78.
For `CCOC(=O)C1=C(COCCN)NC(C)=C(C(=O)OC)C1c1ccccc1Cl` (stereo not given) [Amlodipine besylate], the optomotor response was 7.5.
Under `CCCC1O[C@@H]2C[C@H]3[C@@H]4CCC5=CC(=O)C=C[C@]5(C)[C@H]4[C@@H](O)C[C@]3(C)[C@]2(C(=O)CO)O1` (stereo not given in full) [Budesonide] stands 0.572; under `CCc1nc(N)nc(N)c1-c1ccc(Cl)cc1` [Pyrimethamine], 9.74.
Turning to `Brc1c(NC2=NCCN2)ccc2nccnc12`, the optomotor response was 16.1.
The same measure for `Cc1cccc(CN2CCN(C(c3ccccc3)c3ccc(Cl)cc3)CC2)c1` (stereo not given) [Meclizine dihydrochloride]: -10.8; for `COc1ccc(-c2ccc3cc(C(=O)O)ccc3c2)cc1C12CC3CC(CC(C3)C1)C2` [Adapalene]: -11.7.
Under `OCCN(CCO)c1nc(N2CCCCC2)c2nc(N(CCO)CCO)nc(N3CCCCC3)c2n1` [Dipyridamole] stands 7.3.
Under `COc1ccc(Cl)cc1C(=O)NCCc1ccc(S(=O)(=O)NC(=O)NC2CCCCC2)cc1` [Glibenclamide] stands -19.5.

The values above are taken from the supplement of paper PMC9023506.
